These results are taken from publication PMC4336329 (PLoS ONE, 2015).

Out of some 310,000 compounds screened, about 14,000 (4.5%) showed an effect of 50% or more. The effect is printed as a negative number. This excerpt belongs to a sample that is enriched for strong results.
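Also: peak tail current of the secondary pulse compared with the same well before compound.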

This assay deals with human ether-à-go-go-related gene (hERG) potassium channel (human, UniProt Q12809). Description: primary screen, population patch clamp on CHO cells stably expressing hERG; higher = less effect of the substance.
Chain of human ether-à-go-go-related gene (hERG) potassium channel (Q12809 whole entry, looked up): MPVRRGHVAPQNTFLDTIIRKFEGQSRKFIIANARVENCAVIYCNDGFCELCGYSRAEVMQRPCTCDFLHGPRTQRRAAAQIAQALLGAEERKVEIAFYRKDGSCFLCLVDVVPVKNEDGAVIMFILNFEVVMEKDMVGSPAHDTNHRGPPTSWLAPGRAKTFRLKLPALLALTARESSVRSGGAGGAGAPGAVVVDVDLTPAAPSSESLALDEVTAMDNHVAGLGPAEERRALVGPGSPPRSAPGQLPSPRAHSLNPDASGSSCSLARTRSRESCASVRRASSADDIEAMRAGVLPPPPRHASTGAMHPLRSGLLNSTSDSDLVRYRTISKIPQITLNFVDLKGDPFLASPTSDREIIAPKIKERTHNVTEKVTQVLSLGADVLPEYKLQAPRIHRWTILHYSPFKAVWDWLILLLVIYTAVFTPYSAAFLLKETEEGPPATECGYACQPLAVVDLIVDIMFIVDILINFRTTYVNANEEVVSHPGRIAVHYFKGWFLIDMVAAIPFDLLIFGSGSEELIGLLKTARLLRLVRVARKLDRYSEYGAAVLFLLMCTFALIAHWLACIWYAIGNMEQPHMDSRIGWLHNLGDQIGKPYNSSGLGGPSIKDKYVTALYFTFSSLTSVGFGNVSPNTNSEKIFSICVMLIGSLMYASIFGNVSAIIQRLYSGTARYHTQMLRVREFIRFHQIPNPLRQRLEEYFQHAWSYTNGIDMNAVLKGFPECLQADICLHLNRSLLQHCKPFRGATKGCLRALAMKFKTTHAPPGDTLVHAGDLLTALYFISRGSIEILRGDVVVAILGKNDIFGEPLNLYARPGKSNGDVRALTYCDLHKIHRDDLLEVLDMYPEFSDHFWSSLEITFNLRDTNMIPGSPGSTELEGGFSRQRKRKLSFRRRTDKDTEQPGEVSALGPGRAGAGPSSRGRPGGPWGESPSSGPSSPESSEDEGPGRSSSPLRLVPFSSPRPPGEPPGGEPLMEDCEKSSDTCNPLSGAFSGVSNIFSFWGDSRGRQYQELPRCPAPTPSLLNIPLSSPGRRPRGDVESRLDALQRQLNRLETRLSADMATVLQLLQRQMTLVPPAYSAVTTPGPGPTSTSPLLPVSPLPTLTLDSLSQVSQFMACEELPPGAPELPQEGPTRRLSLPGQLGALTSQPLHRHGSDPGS
On to `COc1cccc2c3c(c(C)nc12)CC(C)O3` (stereo not drawn), for which the “hERG current change (%, negative = inhibition) at 10uM” value turned out to be -21.9%.

`COc1cc(CNCCCN2CCOCC2)ccc1OCC(=O)NC(C)(C)C.Cl`: the “hERG current change (%, negative = inhibition) at 10uM” value is 21%.

For the compound `COc1ccc(S(=O)(=O)N2CCN(c3ccc(C)cc3C)CC2)cc1OC`, the “hERG current change (%, negative = inhibition) at 10uM” value is reported as 5.72%.

As to `COc1cc(O)c(C(CCN2CCCCC2)c2cc(OC)c(OC)c(OC)c2)c(OC)c1` (stereo not drawn), the “hERG current change (%, negative = inhibition) at 10uM” value stood at 4.24%.

Regarding `O=[N+]([O-])c1ccc(C(O)CSC(=S)N2CCCCC2)cc1` (stereo not drawn), the “hERG current change (%, negative = inhibition) at 10uM” value was -3.13%.

With `O=C(c1ccc(Cl)c(S(=O)(=O)N2CCCCCC2)c1)N1CCCC(C(F)(F)F)C1` (stereo not drawn), the “hERG current change (%, negative = inhibition) at 10uM” value is -58.9%.

For the compound `O=C(NCc1ccco1)/C(=C\C=C\c1ccccc1)NC(=O)c1ccccc1Br`, the “hERG current change (%, negative = inhibition) at 10uM” value is -70.5%.

Take `COc1cc(C(=O)NCC2(N(C)C)CCCCC2)ccc1OCc1ccccc1`: the “hERG current change (%, negative = inhibition) at 10uM” value is listed as -59.7%.

With `CN(C)c1ccc(CN2CCCCCC2)cc1`, the “hERG current change (%, negative = inhibition) at 10uM” value is -6.11%.

Consider `CC(NC(=O)c1ccc([N+](=O)[O-])cc1[N+](=O)[O-])c1ccc(-c2ccccc2)cc1` (stereo not drawn), for which the “hERG current change (%, negative = inhibition) at 10uM” value is listed as -1.64%.

For `CCN(CC)CC#CCC(O)(c1ccccc1)c1ccc(Br)cc1.Cl` (stereo not drawn), the “hERG current change (%, negative = inhibition) at 10uM” value is -50.1%.

Consider `O=C(C1CCCN1S(=O)(=O)c1cccc2nsnc12)N1CCN(c2ccc(F)cc2)CC1` (stereo not drawn), for which the “hERG current change (%, negative = inhibition) at 10uM” value is given as -69.3%.

For the compound `CC(CNC(=O)c1cc(COc2c(F)cccc2F)on1)Oc1cccnc1` (stereo not drawn), the “hERG current change (%, negative = inhibition) at 10uM” value is -18.6%.

For `Cl.O=C(CN1CCN(C(=O)c2cccs2)CC1)NC1CCCCC1`, the “hERG current change (%, negative = inhibition) at 10uM” value came out at -1.7%.

For the compound `CCCNC(=O)CCn1c(-c2ccc(C)cc2)cc(C(=O)OCC)c1C`, the “hERG current change (%, negative = inhibition) at 10uM” value is recorded as -6.08%.

Take `CC(C)COc1ccc(C/C(N)=N/n2cnnc2)cc1`: the “hERG current change (%, negative = inhibition) at 10uM” value is given as 30.4%.

As to `COc1ccc(OC)c(CNC(=O)Cc2c(C(=O)O)[nH]c3ccccc23)c1`, the “hERG current change (%, negative = inhibition) at 10uM” value is 15.3%.

For `Cc1cccc(CSCCNC(=O)CSCc2ccc([N+](=O)[O-])cc2)c1`, the “hERG current change (%, negative = inhibition) at 10uM” value is given as -47.8%.

In the case of `Cl.O=C(CCN1CCC(c2ccccc2)C1)c1ccc2c(c1)OCCO2` (stereo not drawn), the “hERG current change (%, negative = inhibition) at 10uM” value was -56%.

As to `O=c1cc(CO)occ1OCc1cccc(F)c1`, the “hERG current change (%, negative = inhibition) at 10uM” value is given as -9.93%.

As for `CCCOc1ccc(/C=C2\SC(N)=NC2=O)cc1OC`, the “hERG current change (%, negative = inhibition) at 10uM” value worked out at 3.66%.

Take `O=C(Nc1nnc(C2CC2)s1)C1=NN(C2CCS(=O)(=O)C2)C(=O)CC1` (stereo not drawn): the “hERG current change (%, negative = inhibition) at 10uM” value was 0.219%.

`C=CCNC(=O)CC(=O)N/N=C/c1ccc(F)cc1`: the “hERG current change (%, negative = inhibition) at 10uM” value is -3.54%.

On to `COC(=O)c1cn(NC(=O)c2ccc([N+](=O)[O-])cc2Cl)c(=O)c2ccccc12`, for which the “hERG current change (%, negative = inhibition) at 10uM” value is given as -5.68%.
